M1 PAM: human CHRM1 positive allosteric modulation | P11229 | CHO-K1 hM1, Fluo-8 calcium fluorescence, ACh EC20; 0% = ACh EC20, 100% = maximal ACh | activation, % at 3 µM | 360,000 compounds, 0.088% hits | AID 588819; in the data active means activation above about 19%, passing the limit was not always enough
Target sequence (P11229 whole entry, looked up): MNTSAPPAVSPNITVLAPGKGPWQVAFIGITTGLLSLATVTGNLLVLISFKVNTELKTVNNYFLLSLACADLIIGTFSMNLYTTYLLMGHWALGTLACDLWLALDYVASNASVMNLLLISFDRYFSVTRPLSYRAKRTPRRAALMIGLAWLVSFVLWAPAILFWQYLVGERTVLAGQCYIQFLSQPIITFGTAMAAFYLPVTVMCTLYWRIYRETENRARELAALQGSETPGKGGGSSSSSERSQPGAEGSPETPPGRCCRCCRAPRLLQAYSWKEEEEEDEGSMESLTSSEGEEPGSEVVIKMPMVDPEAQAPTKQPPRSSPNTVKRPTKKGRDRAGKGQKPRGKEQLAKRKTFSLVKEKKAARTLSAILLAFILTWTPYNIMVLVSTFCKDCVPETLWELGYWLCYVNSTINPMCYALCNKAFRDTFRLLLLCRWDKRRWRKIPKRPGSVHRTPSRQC
CHRM1 agonist: human M1 muscarinic receptor agonism | CHO-K1 hM1, Fluo-8 calcium fluorescence, agonist mode; 0% DMSO, 100% acetylcholine EC100 | AID 588814 | 360,000 compounds, 0.33% hits | activation, % at 3 µM;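 active means activation above the run's mean compound activation plus 3 SD, cut at about 16% in these data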;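 further: peak over basal fluorescence ratio within a 140 s kinetic read after compound addition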
CHO-K1 Ca antag: M1 antagonist counterscreen hit in parental CHO-K1 cells; 360,000 compounds, 0.6% hits; inhibition, % at 3 µM; ATP-induced calcium, Fluo-8 fluorescence;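 active means inhibition above a per-plate cutoff, the plate's mean sample inhibition plus 3 SD, cut at about 24% in these data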
CHO-K1 Ca PAM: nonselective activator or artifact in parental CHO-K1 calcium assay; ATP EC20, Fluo-8 calcium fluorescence; 0% at ATP EC20, 100% at ATP max; activation, % at 3 µM; 360,000 compounds, 0.02% hits;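 active means activation above the run cutoff, the mean activation of all test compounds plus 3 SD, cut at about 40% in these data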;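 further: peak over basal fluorescence ratio in a 140 s read after ATP addition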
CHRM1 antagonist: blocks human M1 muscarinic receptor | AID 588852 | CHO-K1 hM1, Fluo-8 calcium fluorescence, ACh EC80 antagonist | inhibition, % at 3 µM | 360,000 compounds, 1.3% hits;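 active means percent inhibition above its own plate's cutoff, namely the mean of that plate's compound wells plus 3 SD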;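 further: peak over basal fluorescence ratio during 140 s after agonist addition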
M1 ag parental: M1 agonist counterscreen hit in parental CHO-K1 cells; Fluo-8 calcium fluorescence; scaled to maximal ATP response, vehicle zero; activation, % at 3 µM; 360,000 compounds, 0.48% hits; AID 602248; in the data active means activation above about 15%;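 further: untransfected CHO-K1 host cells lacking M1 receptor as counterscreen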
Of the large screens only hits and unclear results are named; the others gave an inactive call. This is a sample that favours compounds with a hit; in the whole collection about 2.4% have one here.

Nc1cc(=O)[nH]c(SCc2ccc(Cl)cc2Cl)n1	M1 ag parental 15
CCCn1ncc(CN2CCC(CO)(Cc3ccc(OC)cc3)CC2)c1C	CHRM1 antagonist 42
CC(=O)Oc1ccc2c(c1)Oc1cc(OC(C)=O)ccc1C21OC(=O)c2ccccc21	CHRM1 agonist 973.8, CHO-K1 Ca antag 101.5, CHRM1 antagonist 102.5, M1 ag parental 824.0
CCCCCCCCNc1ncnc2ccccc12	CHO-K1 Ca antag 39, CHRM1 antagonist 29
Cc1ccc(C(=O)N(C)CCOc2ccccc2)cc1S(=O)(=O)N1CCOCC1	none
C(=C\c1ccccc1)/CN1CCN(C(c2nnnn2-c2ccc3c(c2)OCCO3)C2CC2)CC1 (stereo not drawn)	none
O=C(COC(=O)c1ccccc1C(=O)OCC(=O)NCCc1c[nH]c2ccccc12)NCCc1c[nH]c2ccccc12	CHRM1 antagonist 34
COc1ccc(NC(=O)CN2C(=O)NC3(CCCC3)C2=O)cc1OC	none
COc1ccc(N2CCN(C(=O)c3cccc(Br)c3)CC2)c([N+](=O)[O-])c1	none
CC1Sc2ccc(S(=O)(=O)CCC(=O)N3CCN(c4cccc(Cl)c4)CC3)cc2NC1=O (stereo not drawn)	CHRM1 antagonist 46
Cc1ccc(SCC(=O)OCC(=O)N(CC(C)C)c2c(N)n(Cc3ccccc3)c(=O)[nH]c2=O)cc1C	none
NC(=O)C1=C(N=C2CCCCC2)CCCC1	none
CCN1CCN(c2ccc(NC(=O)c3ccc(C#N)cc3F)cc2Cl)CC1	CHRM1 antagonist 53.8
CC1CCCCN1CC(=O)Nc1ccc(N2CCCCCC2)cc1 (stereo not drawn)	none
Cc1cc(C(=O)CSc2nc3ccccc3[nH]2)c(C)n1CC1CCCO1 (stereo not drawn)	CHO-K1 Ca antag 57.7, CHRM1 antagonist 76.0, M1 ag parental 19.6
CN(C)CCCOC(=O)N1c2ccccc2C=Cc2ccccc21	CHRM1 antagonist 95
COc1ccc(C(=O)OCC(=O)Nc2c(C)cccc2C)c(OC)c1OC	none
CN1CCN(C(=O)c2ccc(COc3ccc(C(C)(C)C)cc3)o2)CC1	CHRM1 antagonist 39
COC(=O)c1sccc1NC(=S)N1CCN(c2cccc(C)c2C)CC1	CHO-K1 Ca antag 24
COc1ccc(NC(=O)CCCOc2ccc(Cl)c(C)c2)cc1S(=O)(=O)N1CCOCC1	none
CCN(CC)CCSc1nc(O)c(-c2ccccc2)c(=O)n1-c1ccccc1	none
COc1ccc(/C=C/C(=O)N/C(=C\c2ccco2)C(=O)NCCc2nc3ccccc3[nH]2)cc1	CHO-K1 Ca antag 25
CCOc1ccc(-c2c(C(=O)N/N=C/c3ccc(C)o3)nnn2-c2nonc2N)cc1	none
Cc1ccc(NC(=O)Nc2ccc(F)c(Cl)c2)cc1	CHRM1 antagonist 36
COc1cc(C(=O)N/N=C(\C)Cn2nc([N+](=O)[O-])cc2C)ccc1O	CHO-K1 Ca antag 28
CC(=O)OCc1ccc(C2=CC(=O)CC(C)(C)C2=O)cc1	CHO-K1 Ca antag 24
COc1cccc(C(C(=O)NCC2CCCO2)N(C(=O)Cn2nnc3ccccc32)c2ccccc2C(C)=O)c1OC (stereo not drawn)	none
CC1CCN(CC(=O)N2CCCc3c2c(=O)oc2ccc(OCc4ccccc4)cc32)CC1	CHRM1 antagonist 48.9
OCC1(Cc2cccc(C(F)(F)F)c2)CCN(Cc2cc(F)cc(F)c2)CC1	none
COc1ccc(CC2(CO)CCN(CC3=Cc4cc(Cl)ccc4OC3)CC2)cc1	CHRM1 antagonist 27
CCn1nc(C(=O)N2CCN(Cc3nc4ccccc4s3)CC2)c2ccccc2c1=O	CHRM1 antagonist 38
CCOC(=O)c1cc(-c2ccccc2)n(CC(=O)N2CCCC2)c1C	none
COc1cc(OC)c(N(C)C(=O)CCNC(=O)Cn2cnc3ccccc3c2=O)cc1Cl	none
Cc1cn([C@H]2C[C@H](O)[C@@H](CCC(=O)NCC3CCCO3)O2)c(=O)[nH]c1=O (stereo partly drawn)	none
COc1cc(/C=N/NC(=O)c2ccccn2)ccc1OC(=O)c1ccc(Br)cc1	none
Cc1cc(C)c(S(N)(=O)=O)c(C)c1N(C)S(=O)(=O)c1ccccc1	none
CC(=O)c1ccc(NC(=O)c2ccc(-n3cnnn3)cc2)cc1	none
CC1CC(=O)N(CC(=O)NCc2ccc(F)cc2)c2ccccc2S1(=O)=O (stereo not drawn)	none
Cc1cccn2c(=O)c(C=O)c(Nc3ccccc3)nc12	none
Cc1ccc(-c2onc3ccc(C(=O)O)cc23)cc1	M1 ag parental 19
Nc1nc2ccccc2n1S(=O)(=O)c1ccc(Cl)cc1	CHRM1 antagonist 79
CCC(=O)c1ccc(OCC(=O)N(Cc2nnc(-c3ccccc3Cl)o2)C2CC2)cc1	none
N#Cc1ccccc1S(=O)(=O)N1CCN(c2nc(-c3cccnc3)nc3ccccc23)CC1	CHRM1 antagonist 50
CCN(CC)c1ccc(C(=C2C=CC(=[N+](CC)CC)C=C2)c2ccccc2)cc1	CHRM1 agonist 25.7, CHO-K1 Ca antag 75.3, CHRM1 antagonist 96.9, M1 ag parental 38.5
COc1ccc(-c2nc3cc(C)c(Br)c(C)n3c2CC(C)(C)C)cc1OC	none
Cc1sc2ncnc(N3CCC(C(=O)N(CC(C)C)c4nc5ccccc5s4)CC3)c2c1C	none
CN(C)C(=O)CCc1ccc2c3c([nH]c2c1)[C@]1(CCC2CCCC2)[C@@H](C(=O)N2CCOCC2)C[C@H](CC(=O)NCCC2=CCCCC2)C(=O)N1CC3	none
COc1ccc(C(CNC(=O)c2cccc(S(=O)(=O)N3CCCC3)c2)N2CCCC2)cc1 (stereo not drawn)	none
Cn1cccc1C1Nc2ccccc2NC2=C1C(=O)CC(C)(C)C2 (stereo not drawn)	CHRM1 antagonist 41.7
COc1ccc(NC(=O)CCN2CCN(S(=O)(=O)c3ccc(Cl)cc3)CC2)cc1	none
CCOC(=O)Cc1nnc(NC(=O)CSc2ccc(C)cc2)s1	CHRM1 agonist 19
CCN1CCN(c2ccc(NC(=O)CCc3c(C)nc4c(-c5ccc(F)cc5)c(C)nn4c3C)cc2)CC1	CHRM1 antagonist 34
Cc1ccc(S(=O)(=O)CCC(=O)Nc2ccccc2Br)cc1	none

Screening data (PubChem)
